Assay outcomes from PubChem.
eIF4E-4G inh = eIF4E–eIF4G protein interaction inhibitors, primary screen, biochemical, uHTS, TR-FRET, eIF4GI fragment; Eukaryotic translation initiation factor 4E (Mus musculus) + Eukaryotic translation …; TR-FRET eIF4E-eIF4GI(517-606) binding, 2 h; inhibition, % at 21.7 µM; 0.37% of 220,000 active; AID 782, 2007;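 active = inhibition above about 30%, limit read from the data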;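 note: 0% = full FRET control wells and 100% = background wells lacking eIF4GI fragment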
eIF4H FP inh = human eIF4H binding inhibitors, primary screen, translation initiation inhibitor project, biochemical, uHTS, fluorescence polarization. Eukaryotic translation initiation factor 4H (Homo sapiens), Q15056. eIF4H fluorescence polarization binding assay. inhibition, % at 35 µM. 0.94% of 290,000 active;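 note: calls also rest on retests at 20 µM and on dose response follow-up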
PERK inh = block of dimerizer-induced PERK translation repression, primary screen, PERK inhibitor project, CHO PERK-DD cells, SEAP luminescence, HTS. 0.17% of 220,000 active. CHO PERK-DD fusion, SEAP luminescence translation reporter. inhibition, % at 5.6 µM. Eukaryotic translation initiation factor 2-alpha kinase 3 (Homo sapiens), Q9NZJ5. AID 1416, 2008;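 active = inhibition above the mean inhibition of all tested compounds plus 3 SD, set separately per screening campaign, cut at about 2.9% in these data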;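 note: PERK kinase domain activated by AP20187 dimerizer at 100 nM; 0% = DMSO with dimerizer and 100% = rapamycin at 8.4 µM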
PABP1 MLLE inh = inhibitors of PABP1 MLLE–PAM2 peptide binding, primary screen, biochemical, fluorescence polarization, FITC-PAM2, GST-MLLE. inhibition, % at 20 µM. Polyadenylate-binding protein 1 (Homo sapiens), P11940. 0.36% of 360,000 active; in the data active = inhibition above about 35%, passing the limit was not always enough;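 note: plate controls were DMSO wells with GST-MLLE for no effect and wells lacking GST-MLLE protein for full effect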
PABP polyA inh = PABP poly(A) RNA binding inhibitors, primary screen, biochemical, fluorescence polarization, uHTS; Polyadenylate-binding protein 1 (Homo sapiens), P11940; calls only at 35 µM; 1% of 290,000 active;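 note: calls also rest on retests at 20 µM and on dose response follow-up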
* = called active by the depositor. An excerpt weighted towards active compounds, which were near 1.6% of everything screened. Unless noted, the rule behind the calls is not given here.

For CCCn1c(=O)c2[nH]c(-c3ccc(OCC(=O)Nc4ccc(C#N)cc4)cc3)nc2n(CCC)c1=O the results were PABP1 MLLE inh -29.
Screening OC(CNCC(c1ccc(Cl)cc1Cl)c1c[nH]c2ccccc12)c1ccccc1 (centres undefined) returned eIF4E-4G inh 7, eIF4H FP inh 2, PERK inh 0, PABP1 MLLE inh -9 and PABP polyA inh inactive.
CC(=O)N(c1nc(CCl)cs1)c1ccc(C)cc1C was read as eIF4E-4G inh 1, eIF4H FP inh -4, PERK inh 1, PABP1 MLLE inh 7 and PABP polyA inh inactive.
Cc1ccc(S(=O)(=O)c2c(N)n(/N=C/c3ccco3)c3nc4ccccc4nc23)cc1 was read as eIF4E-4G inh -4, eIF4H FP inh 69*, PERK inh 1, PABP1 MLLE inh -17 and PABP polyA inh active.
Screening COC(=O)[C@@]1(Cc2ccc(F)cc2)[C@@H]2[C@@H](CC(=O)[C@H]2CC(=O)C(=O)N(C)C)CN1C(=O)c1ccccc1 returned eIF4E-4G inh 2, eIF4H FP inh 71*, PERK inh 0, PABP1 MLLE inh -6 and PABP polyA inh active.
For O=C(CCc1ccccc1)NCC(=O)N/N=C/c1ccc(O)cc1O the results were eIF4E-4G inh -8, eIF4H FP inh 8, PERK inh 3.4*, PABP1 MLLE inh -7 and PABP polyA inh inactive.
For COc1ccccc1-c1nnc(SCC(=O)Nc2cccnc2Cl)n1C the results were PABP1 MLLE inh 17.
For O=C(/C=C/c1ccc(OCCCF)cc1)Nc1ccnc(-c2cccnc2)n1 the results were eIF4E-4G inh -7, eIF4H FP inh 102*, PERK inh 0, PABP1 MLLE inh -63 and PABP polyA inh active.
For C/C(CC(=O)Nc1ccccn1)=N\NC(=O)C(=O)Nc1ccccc1C the results were eIF4E-4G inh -4, eIF4H FP inh 14, PERK inh 1, PABP1 MLLE inh 0 and PABP polyA inh inactive.
O=[N+]([O-])c1ccc(Cl)c2c1C1C=CCC1C(c1ccccn1)N2 (centres undefined) was read as eIF4E-4G inh 8, eIF4H FP inh 104, PERK inh 1, PABP1 MLLE inh 3 and PABP polyA inh inactive.
`CCOc1cc(N2CCOCC2)c(OCC)cc1NC(=O)CN1CCCC(C)C1` (centres undefined) gave eIF4E-4G inh 2, eIF4H FP inh inconclusive, PERK inh -1, PABP1 MLLE inh -10 and PABP polyA inh active.
Screening COc1cc(C(=O)NS(=O)(=O)c2ccccc2C)ccc1Cc1cn(C)c2ccc(NC(=O)OC3CCCC3)cc12 returned eIF4E-4G inh 17, eIF4H FP inh 45*, PERK inh 1 and PABP polyA inh inactive.
Screening CC(C)C(=O)NCC(c1ccc2c(c1)OCO2)N1CCOCC1 (centres undefined) returned eIF4H FP inh -12, PABP1 MLLE inh -15 and PABP polyA inh inactive.
NC(=S)N=Nc1c(O)n(CCCl)c2ccc(Br)cc12 was read as eIF4E-4G inh 1, eIF4H FP inh 10, PERK inh 0, PABP1 MLLE inh 32 and PABP polyA inh inactive.
Screening CCN(CC)S(=O)(=O)c1ccc(C)c(NC(=S)Nc2cccc(S(=O)(=O)N3CCCCCC3)c2)c1 returned eIF4E-4G inh -1, eIF4H FP inh -5, PERK inh 1, PABP1 MLLE inh 37* and PABP polyA inh inactive.
`c1ccc(-n2ncc3c2ncn2nc(-c4ccco4)nc32)cc1` gave eIF4E-4G inh 6, eIF4H FP inh 50*, PERK inh -1, PABP1 MLLE inh 15 and PABP polyA inh inactive.
N#C/C(=C(/O)c1ccc(-c2cccc([N+](=O)[O-])c2)o1)c1nc2ccccc2s1 was read as eIF4E-4G inh 25, eIF4H FP inh 69*, PERK inh 1, PABP1 MLLE inh -20 and PABP polyA inh active.
Screening COc1ccc(CCC(=O)NCC(c2ccco2)N2CCc3ccccc32)cc1 (centres undefined) returned PABP1 MLLE inh 2.
`CCCN1C(=O)/C(=C2\SC(=S)N(c3c(C)n(C)n(-c4ccccc4)c3=O)C2=O)c2ccccc21` gave eIF4E-4G inh 1, eIF4H FP inh -5, PERK inh 2 and PABP polyA inh inactive.
For Oc1c(C(c2ccc(Cl)cc2)N2CCCC2)cc(Cl)c2cccnc12 (centres undefined) the results were eIF4E-4G inh 3, eIF4H FP inh 15, PERK inh 0, PABP1 MLLE inh 29 and PABP polyA inh inactive.
O=C(Nc1ccc(C(=O)Nc2ccccc2Cl)cc1)c1cccnc1 was read as eIF4H FP inh 2, PABP1 MLLE inh 3 and PABP polyA inh inactive.
Screening C=CCn1c(-c2cc(OC)c(OC)c(OC)c2)n[nH]c1=S returned eIF4E-4G inh 44*, eIF4H FP inh 12, PERK inh 1, PABP1 MLLE inh -24 and PABP polyA inh inactive.
Screening COc1ccc(/C=N/NC(=O)CC(=O)NCc2cccnc2)cc1[N+](=O)[O-] returned eIF4H FP inh -7, PABP1 MLLE inh -4 and PABP polyA inh inactive.
Cc1ccc(C(=O)CSc2nc3ccccc3c(=O)[nH]2)cc1 was read as eIF4E-4G inh -2, eIF4H FP inh 4, PERK inh -1, PABP1 MLLE inh 5 and PABP polyA inh inactive.
For Cc1cc(NC(=O)CSCC(=O)N(C)Cc2ccc(F)cc2)no1 the results were eIF4H FP inh 22, PABP1 MLLE inh -11 and PABP polyA inh inactive.
Screening O=C1CC(c2ccccc2)CC(=O)C1Sc1ccc(Cl)cc1 (centres undefined) returned eIF4E-4G inh -21, eIF4H FP inh -1, PERK inh 1, PABP1 MLLE inh 42* and PABP polyA inh inactive.
Screening CCC1c2ccc(C)n2CCN1C(=O)Nc1ccc(F)cc1 (centres undefined) returned eIF4E-4G inh -1, eIF4H FP inh 113*, PERK inh 1, PABP1 MLLE inh 0 and PABP polyA inh active.
Screening CS(=O)(=O)N(CC(=O)NC1CC1)C1CCCCC1 returned eIF4E-4G inh 7, eIF4H FP inh active, PERK inh 1, PABP1 MLLE inh 6 and PABP polyA inh inactive.
For CCCc1nnc(NC(=O)CCC(=O)N2CCN(S(=O)(=O)c3ccc(C)cc3)CC2)s1 the results were eIF4E-4G inh 0, eIF4H FP inh -12, PERK inh -1, PABP1 MLLE inh -7 and PABP polyA inh inactive.
Screening CC(C)CN(C(=O)COC(=O)Cc1c[nH]c2ccccc12)c1c(N)n(Cc2ccccc2)c(=O)[nH]c1=O returned PABP1 MLLE inh 2.
NS(=O)(=O)c1ccc(N2CCN(C(=O)c3ccco3)CC2)nc1 was read as PABP1 MLLE inh 5.
For COC(=O)[C@H]1C[C@H](OC(=O)NC2CCCC2)[C@@]2(O)CN(S(=O)(=O)c3ccc(C)cc3)CC2[C@H]1C(=O)OC (some centres undefined) the results were PABP1 MLLE inh -5.
O=C(NCN1C(=O)C2C3C=CC(C3)C2C1=O)Nc1ccccn1 (centres undefined) was read as eIF4E-4G inh 4, eIF4H FP inh 7, PERK inh 0, PABP1 MLLE inh 0 and PABP polyA inh inactive.
`C=CCn1c(-c2cc3cccc(OC)c3o2)n[nH]c1=S` gave eIF4E-4G inh 8, eIF4H FP inh inconclusive, PERK inh 1, PABP1 MLLE inh -11 and PABP polyA inh active.
